# The supplement of paper PMC8728848
# About 410 targets per protein were measured; listed, in parts, are those with the strongest signals and a random draw of the rest.
# B1: Epa3to2 (Candida glabrata) (protein)
# chain: MGSSHHHHHHSSGLVPRGSHMKRELSSQNPFGYPIGCSPQDVAIIPGLTMELYSYPIVSGTPPNCYDASYVDPEYPRTGYLKRKMVGKSTGVTGNLNYKYSVEKACMVKYGNLPAGYNYNEPLTVSNFTMILYGYFKAQTTGLHTFFVNADDLLYINFGAGNAFDCCKREDSKTKLGEYVAYDIWHVDSSKNKVSLFLEKDLYYPIRMFFNNRDNNSSLDLSFSVNGATDQISDFSGYLYSVPDQPDTCPAHIGYDTTCR
# What was measured:
# Assay in all cases: glycan array binding signal (z-score within array); higher = stronger binding
# Conditions in all cases: glycan notation: IUPAC condensed, linker removed
# [1] = target: GlcNAc(b1-2)Gal(b1-3)GalNAc
# In short: (§1)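 Glycan array binding is given as a within-array Z-score, which can be read as non-binding when negative. The arrays, 3228 of them, came from the Consortium for Functional Glycomics database and were retained only where the protein sequence was available. Z-scores were averaged across arrays of the same protein sequence at different concentrations or buffers and across linkers.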
# [2] = target: Man(a1-3)[Man(a1-6)]Man(a1-6)[Man(a1-2)Man(a1-3)]Man(b1-4)GlcNAc(b1-4)GlcNAc
# In short: as §1
# [3] = target: Man(a1-3)[Man(a1-6)]Man(a1-6)[Man(a1-3)]Man
# In short: as §1
# [4] = target: Neu5Ac(a2-3)Gal(b1-3)GlcNAc(b1-2)Man(a1-3)[Neu5Ac(a2-3)Gal(b1-3)GlcNAc(b1-2)Man(a1-6)]Man(b1-4)GlcNAc(b1-4)GlcNAc
# In short: as §1
# Neu5Ac(a2-3)Gal(b1-4)Glc = target: Neu5Ac(a2-3)Gal(b1-4)Glc
# In short: as §1
# [5] = target: Neu5Ac(a2-3)Gal(b1-4)GlcNAc(b1-2)Man
# In short: as §1
# [6] = target: Neu5Ac(a2-3)Gal(b1-4)GlcNAc(b1-2)[Neu5Ac(a2-3)Gal(b1-4)GlcNAc(b1-4)]Man(a1-3)[GlcNAc(b1-4)][Neu5Ac(a2-3)Gal(b1-4)GlcNAc(b1-2)[Neu5Ac(a2-3)Gal(b1-4)GlcNAc(b1-6)]Man(a1-6)]Man(b1-4)GlcNAc(b1-4)GlcNAc
# In short: as §1
# [7] = target: Neu5Ac(a2-3)Gal(b1-4)GlcNAc(b1-2)[Neu5Ac(a2-3)Gal(b1-4)GlcNAc(b1-4)]Man(a1-3)[GlcNAc(b1-4)][Neu5Ac(a2-3)Gal(b1-4)GlcNAc(b1-4)Man(a1-6)]Man(b1-4)GlcNAc(b1-4)GlcNAc
# In short: as §1
# [8] = target: Neu5Ac(a2-3)Gal(b1-4)[Fuc(a1-3)]GlcNAc(b1-2)Man
# In short: as §1
# [9] = target: Neu5Ac(a2-3)[Neu5Ac(a2-6)]GalNAc
# In short: as §1
# [10] = target: Neu5Ac(a2-6)Gal(b1-4)GlcNAc(b1-2)Man(a1-3)Man(b1-4)GlcNAc(b1-4)GlcNAc
# In short: as §1
# [11] = target: Neu5Ac(a2-6)GalNAc(b1-4)GlcNAc
# In short: as §1
# Neu5Ac(a2-8)Neu5Ac = target: Neu5Ac(a2-8)Neu5Ac
# In short: as §1
# [12] = target: Neu5Ac(a2-8)Neu5Ac(a2-3)Gal(b1-4)GlcNAc
# In short: as §1
# [13] = target: Neu5Ac(a2-8)Neu5Ac(a2-8)Neu5Ac(a2-3)[GalNAc(b1-4)]Gal(b1-4)Glc
# In short: as §1
# Neu5Gc(a2-3)Gal(b1-4)Glc = target: Neu5Gc(a2-3)Gal(b1-4)Glc
# In short: as §1
# [14] = target: Neu5Gc(a2-3)Gal(b1-4)GlcNAc(b1-3)Gal(b1-4)GlcNAc(b1-2)Man(a1-3)[Neu5Gc(a2-3)Gal(b1-4)GlcNAc(b1-3)Gal(b1-4)GlcNAc(b1-2)Man(a1-6)]Man(b1-4)GlcNAc(b1-4)GlcNAc
# In short: as §1
# Neu5Gc(a2-6)GalNAc = target: Neu5Gc(a2-6)GalNAc
# In short: as §1
binder,measurement,setting,value
B1,glycan array binding signal (z-score),[1],-1.16
same,glycan array binding signal (z-score),[2],3.92
same,glycan array binding signal (z-score),[3],0.52
same,glycan array binding signal (z-score),[4],-0.658
same,glycan array binding signal (z-score),Neu5Ac(a2-3)Gal(b1-4)Glc,7.38
same,glycan array binding signal (z-score),[5],2.24
same,glycan array binding signal (z-score),[6],1.37
same,glycan array binding signal (z-score),[7],-0.302
same,glycan array binding signal (z-score),[8],-0.793
same,glycan array binding signal (z-score),[9],-1.13
same,glycan array binding signal (z-score),[10],2.19
same,glycan array binding signal (z-score),[11],-0.698
same,glycan array binding signal (z-score),Neu5Ac(a2-8)Neu5Ac,1.01
same,glycan array binding signal (z-score),[12],0.968
same,glycan array binding signal (z-score),[13],0.534
same,glycan array binding signal (z-score),Neu5Gc(a2-3)Gal(b1-4)Glc,0.038
same,glycan array binding signal (z-score),[14],-0.277
same,glycan array binding signal (z-score),Neu5Gc(a2-6)GalNAc,2.12
